Test results from PubChem BioAssay AID1851 (National Center for Advancing Translational Sciences (NCATS), 2009).
Values joined by “and” are separate entries in the source; they are usually repeats but may differ in a detail not shown here. Equal values may be shown once. Among all 16,000 compounds or so, about 5,100 (32%) were called active. Another 25% or so got no clear call; they are omitted. The call rests on the fitted dose curve; in most records, active means well fitted curve in the direction sought with a large enough effect; inconclusive means small, poorly fitted or top-dose-only effect, or effect the other way; inactive means no such curve, though single readings can be large or run the other way. The list shows a part of the results.

What follows are compounds tested against Cytochrome P450 3A4 (Homo sapiens) (UniProt P08684) (assay: Cytochrome panel assay with activity outcomes). Conditions: recombinant CYP, pro-luciferin dealkylation, luminescence, p450-cyp3a4; series mostly up to 57.1 µM; activity, negative = inhibition: at the top concentration.
On the % scale 0 is the no-effect control and ±100 the full control effect.

Sequence of Cytochrome P450 3A4 (Homo sapiens) (P08684 whole entry, looked up): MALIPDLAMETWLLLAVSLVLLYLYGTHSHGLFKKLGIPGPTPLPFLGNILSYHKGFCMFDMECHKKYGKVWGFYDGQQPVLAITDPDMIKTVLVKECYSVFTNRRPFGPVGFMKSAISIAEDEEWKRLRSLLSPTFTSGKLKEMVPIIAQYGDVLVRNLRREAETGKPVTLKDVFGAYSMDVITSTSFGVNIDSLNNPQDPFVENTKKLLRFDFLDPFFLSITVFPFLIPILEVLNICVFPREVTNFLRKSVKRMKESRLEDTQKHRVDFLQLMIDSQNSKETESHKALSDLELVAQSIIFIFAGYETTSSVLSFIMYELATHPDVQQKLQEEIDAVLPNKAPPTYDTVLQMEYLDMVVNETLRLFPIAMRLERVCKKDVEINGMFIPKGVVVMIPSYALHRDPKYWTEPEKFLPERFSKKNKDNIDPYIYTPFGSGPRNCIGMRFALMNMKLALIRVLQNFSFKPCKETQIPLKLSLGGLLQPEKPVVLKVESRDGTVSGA

activity, negative = inhibition, inactive:
COc1ccc2nccc(SCC(=O)O)c2c1 -8.31% [at 11.4 µM]
O=C(c1coc(=O)c2ccccc12)N1CCN(Cc2ccccc2)CC1 -29.5%
CCOC(=O)C1CCCN(S(=O)(=O)c2ccccc2)C1 (stereo unspecified) -22.8%
CC(=O)c1ccc(NC(=O)C2(c3ccccc3)CCOCC2)cc1 -28.3%
CN1CCN(c2ncc3nc(-c4ccccc4)c(=O)n(CCc4ccccc4)c3n2)CC1 -5.29%
CC(C)(C)c1ccc(O)c(CN(Cc2cc(C(C)(C)C)ccc2O)C2CCCCC2)c1 -3.22% [at 11.4 µM]
CC(C)NC[C@H]1CCc2cc(CO)c([N+](=O)[O-])cc2N1 -14.3% [at 25.6 µM]
CCOC(=O)C1=C(N)n2c(s/c(=C/c3ccccc3)c2=O)=C(C(=O)OCC)C1c1ccccc1 (stereo unspecified) -8.49%
Cc1ccc(OCC(=O)NNC(=O)c2cc3ccccc3o2)cc1 -23.5%
COCCn1c(=O)c(-c2cc(F)cc(F)c2)nc2cnc(N3CCOCC3)nc21 5.02%
CCC(C)NC(=O)Cn1cnc2sc(C)cc2c1=O (stereo unspecified) -19.8%
CCOC(=O)c1cnc(N(C)C)nc1SC(=N)N -4.2% [at 11.4 µM]
COc1ccccc1NC(=O)CN1CCN(CC(=O)Nc2ccc(OCc3ccccc3)cc2)CC1 -17.7%
Cc1nc(SCC(=O)c2ccc(F)cc2)c([N+](=O)[O-])[nH]1 5.95% [at 2.29 µM]
CCN1C(=O)[C@@H]2[C@H]3C(=CC[C@@H]2C1=O)C1(OCCCO1)[C@H]1O[C@@H]1[C@H]3O -21.4% [at 11.4 µM]
COc1ccc(NC(=O)C2CC(=O)NC3=C2C(=O)CC(C)(C)C3)cc1 (stereo unspecified) -22.9%
O=C(O)CCC(=O)Nc1ccc2ccccc2c1 -3.97% [at 11.4 µM]
OCCn1cnc2c(SCc3ccccc3)ncnc21 -4.24% [at 11.4 µM]
CCc1cc2c(NCCO)ncnc2s1 -18.7%
C[C@H](Nc1ncnc2sc3c(c12)CCC3)C(=O)O -10.2%
CCOC(=O)CCN1C(=O)[C@H]2[C@@H]3[C@H](O)[C@H](O)CC(=O)[C@H]3CC[C@H]2C1=O -4.78% [at 11.4 µM] and -14.8% [at 11.4 µM]
COc1ccc(Oc2nc3ccccc3nc2C(F)(F)F)cc1 2.66% [at 2.29 µM]
O=c1cnc2cnc(Nc3ccccc3)nc2n1CCc1ccccc1 -18.6%
CCc1ccc(OCCCC(=O)Nc2ccc(N3CCCCC3)cc2)cc1 -10.4%
CCCCSC(=S)N(C)C1CCS(=O)(=O)C1 (stereo unspecified) -9.97%
Nc1nc(-c2ccccc2)cc(-c2ccccc2O)n1 -4.62%
COc1ncc2ncc(=O)n(C3CC3)c2n1 -9.36%
CC(C)(S)[C@H](N)C(=O)O -0.648% [at 11.4 µM]
CCC1CC2CC(NC(C)=O)C1C2 (stereo unspecified) 0.468% [at 2.29 µM]
C[N+](C)(C)c1cc2c(nn1)Nc1ccccc1S2 -5.56% [at 11.4 µM]
CN(Cc1ccco1)c1cc(-c2cccc(C#N)c2)ncn1 -4.27%
CC(=O)OCC(=O)[C@@]1(O)CC[C@@H]2[C@H]3CCC4=CC(=O)CC[C@]4(C)[C@]3(F)[C@@H](O)C[C@@]21C -19.6% [at 25.6 µM]
CCOC(=O)CCN1C(=O)[C@H]2[C@@H]3[C@H](O)C=CC(=O)[C@H]3CC[C@H]2C1=O -11.5% [at 11.4 µM]
CC(=O)O[C@H]1CC[C@@]2(C)C(=CC[C@@H]3[C@H]4CC[C@@H]([C@H](C)C(=O)O)[C@]4(C)CC[C@H]32)C1 1.09% [at 11.4 µM]
CC(C)C(=O)C(C)(C)CCc1ccccn1 -11% [at 11.4 µM]

AC50, active:
COc1ccc(CCNC(=O)Cn2cnc3c2c(=O)n(C)c(=O)n3C)cc1OC 15.8 µM
COc1ccc2c(Cc3c4ccccc4cc4ccccc34)cncc2c1O 1 µM
CN(Cc1ccco1)c1ncnc2ccc(-c3ccc4c(c3)OCO4)cc12 2.51 µM
COc1cccc(C(=O)/C=C/c2ccc(SC)cc2)c1 3.98 µM
O=c1c(-c2cccs2)nc2cnc(N3CCNCC3)nc2n1C1CC1 6.31 µM
COc1ccc(-c2nc3cnc(N4CCNCC4)nc3n(C3CC3)c2=O)cc1 10 µM
COc1ccc(CNC(=O)c2csc(Cc3ccc(Cl)cc3)n2)cc1 3.55 µM
Cc1ccc(N(C(=O)Cn2nnc(-c3ccc(F)cc3)n2)C(CC(C)C)C(=O)NCC2CCCO2)cc1 (stereo unspecified) 14.1 µM
COC(=O)C/C=C\[C@@H](C)[C@@H](/C=N\OC[C@@H](O)COCc1ccco1)NS(=O)(=O)c1ccc(C)cc1 3.16 µM
COC(=O)[C@@]1(Cc2ccc(F)cc2)[C@H]2c3cc(C(=O)N4CCCC4)n(Cc4c(CO)[nH]cc(C)c4=O)c3C[C@H]2CN1C(=O)c1ccccc1 2 µM
CC(=O)Nc1ccc(-c2nnc(SCC(=O)c3ccc4c(c3)Cc3ccccc3-4)n2C)cc1 12.6 µM
COc1cc(/C=C(/C#N)c2nc3ccccc3[nH]2)ccc1Oc1ncccc1[N+](=O)[O-] 1.58 µM
O=C1c2ccccc2-c2n[nH]c3cccc1c23 3.98 µM
COC(=O)C1=C(C)NC(C)=C(C(=O)OCCSc2ccccc2)[C@@H]1C 10 µM
O=C(CSc1ccc(Cl)cc1)Nc1cccc(-c2nc3ncccc3o2)c1 12.6 µM
O=C(c1cc(C(F)(F)F)cc(C(F)(F)F)c1)N1CCC[C@@]2(CCN(Cc3ccncc3)C2)C1 0.501 µM
CC(=O)c1cc2c(cc1NC(=O)c1c(-c3ccccc3)noc1C)OCO2 1.58 µM
CSc1nsc(SC)c1C(=O)Nc1ccc(C)cc1 7.94 µM
Cn1c(SCc2nc3ccccc3n2CCO)nc2ccccc21 8.91 µM
O=C(c1ccco1)N1CCC[C@@]2(CCN(C(c3ccccc3)c3ccccc3)C2)C1 12.6 µM
O=C(Nc1ccc2nc(-c3ccc(Br)o3)[nH]c2c1)c1ccco1 14.1 µM
O=C(NCc1ccc2c(c1)OCO2)C1CC(c2cccc(Br)c2)=NO1 (stereo unspecified) 0.708 µM
O=C(Nc1ccc2ccccc2c1)[C@H]1C[C@@H]1[C@H](NP(=O)(c1ccccc1)c1ccccc1)c1ccccc1 2.51 µM
CCC(=O)Nc1nonc1-c1nc2ccccc2n1N(C(=O)CC)C(=O)CC 22.4 µM
Cc1ccc(S(=O)(=O)NC(CC(C)C)C(=O)Oc2ccc3c4c(c(=O)oc3c2)CCC4)cc1 (stereo unspecified) 14.1 µM
Cc1ccc(NC(=O)/C(=C\c2ccc([N+](=O)[O-])cc2)NC(=O)c2ccccc2)cc1 1.12 µM
